Results on 40 molecules are retold here after PubChem BioAssay.

Activity calls are given as the source filed them.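 How the source made its calls: active means Her2 level under about 52% in both replicate screens, with viability over 70% of control (limit read from the data); inconclusive means Her2 under the limit in one screen only, or viability under 70%; inactive means Her2 level above the set limit.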

Tested on in the first experiment: not listed separately
The experiment in a line: Her2 expression decrease, cell viability multiplex – SKBR3 breast tumor cells, AlphaScreen, ATP viability, primary screen (AID 461).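 On viability: percent of carrier control wells set as 100% viability.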 The following applies: SKBR3 Her2 protein level, 18-24 h, measured here: SKBR3 viability, ATP luminescence, at 10 µM.
With `Cc1ccc(-c2nnn(CC(=O)N(CC(=O)NC3CCCCC3)c3cnc4ccccc4c3)n2)o1`, the viability amounted to 98%.
For the molecule `COCc1nnc(NC(=O)CCCOc2ccccc2)s1`, the viability was found to be 107%.
The same measure, in the same setting: as for `CCc1cc2ccc(C)cc2nc1SCC(=O)N1CCN(C(=O)c2ccco2)CC1`, the figure is 112%.
Still for that read-out and setting: as for `NC(=O)NC(c1ccccc1)c1ccccc1F` (stereo not given), the figure is 91%.
Same read-out and setting: the same measure for `CC(C)c1nnc(SCC(=O)NCc2ccco2)n1C`: 105%.
As to `Cn1c(=O)c2c(nc(NCCCO)n2C/C=C/c2ccccc2)n(C)c1=O`, the viability came out at 73.5%.
`O=C(Nc1c(-c2ccccc2)nc2ccccn12)c1ccco1`: the viability was 95%.
Same read-out and setting: as for `Nc1nc(N2C(=O)C3CC=CCC3C2=O)nn1-c1ccccc1` (stereo not given), the figure is 101%.
Regarding `COc1ccc(C(=O)NCc2nnc(SCC(=O)Nc3cc(C)cc(C)c3)o2)cc1OC`, the viability was found to be 89.5%.
Take `c1coc(Cn2nnnc2CN2CCN(C3CCCC3)CC2)c1`: the viability worked out at 90.5%.
On the same count and under the same terms, the same measure for `O=C(C1CCN(c2nnnn2-c2ccccc2)CC1)N1CCN(c2ccccc2)CC1`: 106%; for `COC(=O)c1ccc(CNC(=O)COc2ccccc2Br)o1`: 93%.
Still for that read-out and setting: the same measure for `CCOC(=O)C1CCCN(c2c(NCc3ccco3)c(=O)c2=O)C1` (stereo not given): 94%; for `CC1(C)NC(=O)N(CC(O)CN(Cc2ccccc2)Cc2ccccc2)C1=O` (stereo not given): 78%; for `O=C1c2ccccc2C(O)(Cc2ccccc2)N1Cc1ccco1` (stereo not given): 88.5%.
`Cc1onc(-c2ccccc2)c1C(N)=O`: the viability came out at 91%.
Same read-out and setting: as for `CCC1(CC)NC(=O)NC1=O`, the figure is 110%.
The same measure, in the same setting: the same measure for `Cc1ccc2[nH]c3c(c2c1)CCc1cn[nH]c1-3`: 132%; for `COc1ccc(C(=O)Nn2c(C3CCC3)nc3ccccc3c2=O)c(OC)c1`: 93.5%; for `CCOC(=O)CSc1nnc(CCc2nc3ccccc3[nH]2)n1C`: 118%.
On the same count and under the same terms, the same measure for `COC(=O)c1[nH]c2cc(OC)ccc2c1NC(=O)CCN1CCCCC1`: 85%; for `Nc1nnc(C(=O)c2ccccc2N)s1`: 108%; for `CCn1c(C(=O)OC)cc2c1ccn2-c1ccc(F)cc1`: 91%.
Turning to `CC(C)C(NC(=O)c1ccco1)C(=O)NCC(c1ccco1)N1CCCCC1` (stereo not given), the viability was found to be 96.5%.
The same measure, in the same setting: as for `Cc1cc2ccccn2c1C(=O)c1ccncc1`, the figure is 114%; as for `CCCCc1c(O)nc(SCCN(C)C)n(-c2ccccc2)c1=O`, 93.5%; as for `COc1ccccc1N1CCN(c2nc3ccccc3nc2C(C#N)C(=O)OC(C)C)CC1` (stereo not given), 77%.
`CC1CCN(Cc2ccc(-c3nn[nH]n3)cc2)CC1`: the viability worked out at 116%.
Regarding `CCCCCc1c(C)nc(N2CCc3ccccc32)[nH]c1=O`, the viability is 92.5%.
On the same count and under the same terms, as for `COc1cccc(-n2c(SC3CCOC3=O)nc3ccccc3c2=O)c1` (stereo not given), the figure is 94.5%; as for `O=C(Nc1ccccc1C(=O)N1CCCCCC1)c1cccc(S(=O)(=O)N2CCOCC2)c1`, 95.5%.
Same read-out and setting: the same measure for `COc1cc(OC)cc(C(=O)NCCN2CCOCC2)c1`: 105%.
With `Cc1ccc(C)c(NC(=O)CC(NCCCN2CCOCC2)C(=O)O)c1` (stereo not given), the viability amounted to 94%.
In the case of `O=C(CN(C(=O)CCC(=O)Nc1nccs1)c1ccccc1F)NCC1CCCO1` (stereo not given), the viability was 110%.
The same measure, in the same setting: the same measure for `CCOC(=O)N1CCN(C(=O)CSc2nnc(-c3cc(OC)cc(OC)c3)o2)CC1`: 86.5%; for `Cc1ccc2nc(NC(=O)C3CCCN(S(=O)(=O)c4cnc[nH]4)C3)sc2c1` (stereo not given): 96.5%; for `C=Cn1nc(C)c2ccccc2c1=O`: 112%.
Still for that read-out and setting: as for `CCC(C)(C(=O)NC1CCCC1)N(C(=O)c1cnccn1)c1c(C)n(C)n(-c2ccccc2)c1=O` (stereo not given), the figure is 97%.
On the same count and under the same terms, the same measure for `Cc1ccc(NC(=O)C2CCCN(S(=O)(=O)c3cnc[nH]3)C2)c(Br)c1` (stereo not given): 88.5%.
For `CC(=O)Nn1c(C)nnc1-n1nc(C)cc1C`, the viability turned out to be 126%.

The target in the next experiment is Receptor tyrosine-protein kinase erbB-2 (Homo sapiens) (UniProt P04626). The description is as above. Conditions: 18-24 h, at 10 µM, stronger effect = lower value.
Sequence of Receptor tyrosine-protein kinase erbB-2 (Homo sapiens) (P04626 whole entry, looked up): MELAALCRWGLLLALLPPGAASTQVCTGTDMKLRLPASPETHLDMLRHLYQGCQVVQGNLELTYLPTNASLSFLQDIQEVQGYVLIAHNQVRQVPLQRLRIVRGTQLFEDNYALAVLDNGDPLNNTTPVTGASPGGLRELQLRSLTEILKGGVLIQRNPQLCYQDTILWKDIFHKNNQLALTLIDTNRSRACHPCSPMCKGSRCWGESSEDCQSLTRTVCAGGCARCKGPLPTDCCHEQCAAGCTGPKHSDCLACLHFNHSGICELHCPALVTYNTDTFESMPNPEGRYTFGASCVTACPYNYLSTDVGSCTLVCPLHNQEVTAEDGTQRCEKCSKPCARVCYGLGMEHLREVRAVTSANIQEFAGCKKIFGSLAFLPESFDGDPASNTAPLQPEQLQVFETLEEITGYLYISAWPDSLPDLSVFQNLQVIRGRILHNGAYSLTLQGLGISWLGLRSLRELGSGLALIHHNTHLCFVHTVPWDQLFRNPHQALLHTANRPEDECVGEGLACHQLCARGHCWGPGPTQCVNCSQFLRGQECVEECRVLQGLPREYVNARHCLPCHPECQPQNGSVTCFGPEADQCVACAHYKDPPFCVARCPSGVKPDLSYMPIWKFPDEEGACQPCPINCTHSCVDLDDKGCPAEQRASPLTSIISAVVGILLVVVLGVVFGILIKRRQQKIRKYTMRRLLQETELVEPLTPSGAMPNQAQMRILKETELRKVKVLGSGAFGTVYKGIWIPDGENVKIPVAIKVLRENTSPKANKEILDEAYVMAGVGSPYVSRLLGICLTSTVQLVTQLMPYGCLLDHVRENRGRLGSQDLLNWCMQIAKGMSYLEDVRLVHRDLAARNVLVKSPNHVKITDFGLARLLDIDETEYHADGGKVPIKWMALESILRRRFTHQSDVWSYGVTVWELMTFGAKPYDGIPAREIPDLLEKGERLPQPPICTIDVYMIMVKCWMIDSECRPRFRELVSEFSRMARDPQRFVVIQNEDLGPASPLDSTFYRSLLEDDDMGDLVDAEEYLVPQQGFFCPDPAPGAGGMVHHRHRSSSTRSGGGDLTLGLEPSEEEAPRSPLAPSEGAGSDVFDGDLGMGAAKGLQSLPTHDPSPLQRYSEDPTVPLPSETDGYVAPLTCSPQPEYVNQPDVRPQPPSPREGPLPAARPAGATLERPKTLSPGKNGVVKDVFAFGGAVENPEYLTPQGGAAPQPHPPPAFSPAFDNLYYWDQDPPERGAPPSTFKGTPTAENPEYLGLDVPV
For the molecule `Cc1ccc(-c2nnn(CC(=O)N(CC(=O)NC3CCCCC3)c3cnc4ccccc4c3)n2)o1`, the Her2 level is 92% (inactive).
On the same count and under the same terms, the same measure for `COCc1nnc(NC(=O)CCCOc2ccccc2)s1`: 92% (inactive).
On the same count and under the same terms, as for `CCc1cc2ccc(C)cc2nc1SCC(=O)N1CCN(C(=O)c2ccco2)CC1`, the figure is 82% (inactive).
As for `NC(=O)NC(c1ccccc1)c1ccccc1F` (stereo not given), the Her2 level is 106% (inactive).
Same read-out and setting: the same measure for `CC(C)c1nnc(SCC(=O)NCc2ccco2)n1C`: 91% (inactive); for `Cn1c(=O)c2c(nc(NCCCO)n2C/C=C/c2ccccc2)n(C)c1=O`: 70.5% (inactive).
The same measure, in the same setting: the same measure for `O=C(Nc1c(-c2ccccc2)nc2ccccn12)c1ccco1`: 106% (inactive); for `Nc1nc(N2C(=O)C3CC=CCC3C2=O)nn1-c1ccccc1` (stereo not given): 130% (inactive).
Still for that read-out and setting: the same measure for `COc1ccc(C(=O)NCc2nnc(SCC(=O)Nc3cc(C)cc(C)c3)o2)cc1OC`: 102% (inactive); for `c1coc(Cn2nnnc2CN2CCN(C3CCCC3)CC2)c1`: 107% (inactive); for `O=C(C1CCN(c2nnnn2-c2ccccc2)CC1)N1CCN(c2ccccc2)CC1`: 87.5% (inactive).
Regarding `COC(=O)c1ccc(CNC(=O)COc2ccccc2Br)o1`, the Her2 level is 108% (inactive).
In the case of `CCOC(=O)C1CCCN(c2c(NCc3ccco3)c(=O)c2=O)C1` (stereo not given), the Her2 level is 108% (inactive).
`CC1(C)NC(=O)N(CC(O)CN(Cc2ccccc2)Cc2ccccc2)C1=O` (stereo not given): the Her2 level is 78.5% (inactive).
On the same count and under the same terms, the same measure for `O=C1c2ccccc2C(O)(Cc2ccccc2)N1Cc1ccco1` (stereo not given): 104% (inactive).
Still for that read-out and setting: as for `Cc1onc(-c2ccccc2)c1C(N)=O`, the figure is 93.5% (inactive).
The same measure, in the same setting: the same measure for `CCC1(CC)NC(=O)NC1=O`: 90% (inactive); for `Cc1ccc2[nH]c3c(c2c1)CCc1cn[nH]c1-3`: 68% (inactive).
Take `COc1ccc(C(=O)Nn2c(C3CCC3)nc3ccccc3c2=O)c(OC)c1`: the Her2 level was 97% (inactive).
Turning to `CCOC(=O)CSc1nnc(CCc2nc3ccccc3[nH]2)n1C`, the Her2 level is 112% (inactive).
The same measure, in the same setting: as for `COC(=O)c1[nH]c2cc(OC)ccc2c1NC(=O)CCN1CCCCC1`, the figure is 114% (inactive).
The same measure, in the same setting: the same measure for `Nc1nnc(C(=O)c2ccccc2N)s1`: 91% (inactive); for `CCn1c(C(=O)OC)cc2c1ccn2-c1ccc(F)cc1`: 80.5% (inactive).
Still for that read-out and setting: as for `CC(C)C(NC(=O)c1ccco1)C(=O)NCC(c1ccco1)N1CCCCC1` (stereo not given), the figure is 94.5% (inactive); as for `Cc1cc2ccccn2c1C(=O)c1ccncc1`, 98% (inactive); as for `CCCCc1c(O)nc(SCCN(C)C)n(-c2ccccc2)c1=O`, 110% (inactive).
`COc1ccccc1N1CCN(c2nc3ccccc3nc2C(C#N)C(=O)OC(C)C)CC1` (stereo not given): the Her2 level is 112% (inactive).
Turning to `CC1CCN(Cc2ccc(-c3nn[nH]n3)cc2)CC1`, the Her2 level was 86.5% (inactive).
On the same count and under the same terms, the same measure for `CCCCCc1c(C)nc(N2CCc3ccccc32)[nH]c1=O`: 90% (inactive).
On the same count and under the same terms, the same measure for `COc1cccc(-n2c(SC3CCOC3=O)nc3ccccc3c2=O)c1` (stereo not given): 99.5% (inactive); for `O=C(Nc1ccccc1C(=O)N1CCCCCC1)c1cccc(S(=O)(=O)N2CCOCC2)c1`: 96% (inactive); for `COc1cc(OC)cc(C(=O)NCCN2CCOCC2)c1`: 92% (inactive).
Same read-out and setting: as for `Cc1ccc(C)c(NC(=O)CC(NCCCN2CCOCC2)C(=O)O)c1` (stereo not given), the figure is 93.5% (inactive); as for `O=C(CN(C(=O)CCC(=O)Nc1nccs1)c1ccccc1F)NCC1CCCO1` (stereo not given), 104% (inactive); as for `CCOC(=O)N1CCN(C(=O)CSc2nnc(-c3cc(OC)cc(OC)c3)o2)CC1`, 75.5% (inactive).
For `Cc1ccc2nc(NC(=O)C3CCCN(S(=O)(=O)c4cnc[nH]4)C3)sc2c1` (stereo not given), the Her2 level was 92% (inactive).
Same read-out and setting: the same measure for `C=Cn1nc(C)c2ccccc2c1=O`: 117% (inactive).
Still for that read-out and setting: the same measure for `CCC(C)(C(=O)NC1CCCC1)N(C(=O)c1cnccn1)c1c(C)n(C)n(-c2ccccc2)c1=O` (stereo not given): 124% (inactive); for `Cc1ccc(NC(=O)C2CCCN(S(=O)(=O)c3cnc[nH]3)C2)c(Br)c1` (stereo not given): 92% (inactive); for `CC(=O)Nn1c(C)nnc1-n1nc(C)cc1C`: 112% (inactive).

The viability is a read-out of living cells in per cent, often relative to untreated cells.
